Assay results reported in PubChem BioAssay AID504834 (National Center for Advancing Translational Sciences (NCATS), 2011).
In all, about 320,000 compounds went through this assay and about 22,000 (6.9%) were called active. Entries that show only a call come without a potency. Roughly 27% stayed inconclusive and do not appear here. The sample holds actives, similar compounds and a random draw of the others, so the mix is not that of the screen. Calls follow the shape of the dose curve; as a rule, active = well fitted inhibition curve with a large enough effect; inconclusive = small, poorly fitted or top-dose-only effect, or another doubt; inactive = no such curve, though single readings can be large or run the other way.

test: Primary qHTS for delayed death inhibitors of the malarial parasite plastid, 96 hour incubation; settings: P. falciparum luciferase reporter growth; series mostly up to 28.7 µM
In short: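 Infected RBCs, 2% Hct / 0.05% parasitemia final; luciferase-reporter P. falciparum; cpd 96 h, 37 C, 5% CO2; luciferase detection reagent; luminescence.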
Potency is read from the fitted curve at half-maximal effect.

Row | Structure (SMILES) | Potency | activity change, negative = inhibition
1 | COc1ccc(-c2nn(-c3ccccc3)cc2/C=C\C(=O)Nc2ccc(C(=O)O)cc2)cc1 | inactive | 
2 | CC(Oc1ccc(F)cc1)C(=O)Nc1cc(S(=O)(=O)N2CCOCC2)ccc1N1CCN(C)CC1 (stereo not drawn) | inactive | 
3 | O=C(COC(=O)c1ncc(Cl)c(Cl)c1Cl)NNC(=O)c1ccccc1 | inactive | 
4 | Cc1nonc1C(=O)N/N=C/c1ccc(O)cc1 | 0.262 µM (active) | 
5 | CC1(c2ccc3ccccc3c2)NC(=O)NC1=O (stereo not drawn) | inactive | 
6 | CCOC(=O)C1(Cc2ccc(O)cc2)NC(c2ccccc2F)C2C(=O)N(C)C(=O)C21 (stereo not drawn) | inactive | 
7 | Cc1nc2nc(COc3ccccc3)[nH]n2c(=O)c1Cc1ccccc1 | inactive | 
8 | Cc1cccc(-n2c(SCC(=O)Nc3cccc(S(=O)(=O)NC4=NCCCCC4)c3)nc3ccccc3c2=O)c1C | 5.22 µM (active) | 
9 | OC(CNC1CCCC1)COc1ccc(F)cc1 (stereo not drawn) | inactive | 
10 | Cc1csc(NC(=O)c2ccc(-c3ccc(Cl)cc3Cl)o2)n1 | 4.65 µM (active) | 
11 | COc1cc2ccccc2cc1C(=O)Nc1ccc(S(=O)(=O)Nc2cc(C)on2)cc1 | inactive | 
12 | CN(CC(=O)Nc1cccc(F)c1)C(=O)C1=COCCO1 | inactive | 
13 | Cc1cc(-n2nc(C)cc2C)n2ncc(-c3ccccc3)c2n1 | inactive | 
14 | CC1(C)O[C@@H]2[C@H](O1)[C@@H](CO)O[C@H]2n1c(N2CCCCC2)nc2c(N)ncnc21 | inactive | 
15 | CN(C)S(=O)(=O)N1CCC(Oc2cccc(C(=O)NCCCC3CCCC3)c2)CC1 | inactive | 
16 | COc1cc2c(cc1OC)C(c1ccccc1Br)NC(=O)C2 (stereo not drawn) | inactive | 
17 | COc1ccc(C2NC(=O)c3ccccc3N2)cc1 (stereo not drawn) | inactive | 
18 | COC(=O)c1sc(SC)c(S(=O)(=O)C(C)C)c1N/N=C(\C#N)S(=O)(=O)c1ccccn1 | inactive | 
19 | O=C(Cc1ccsc1)N1CCN(S(=O)(=O)c2cc(C(F)(F)F)cc(C(F)(F)F)c2)CC1 | inactive | 
20 | NC(=O)c1cc(-c2cccnc2)nc2ccc(Br)cc12 | inactive | 
21 | C1=C(CCNc2ncnc3c2cnn3-c2ccccc2)CCCC1 | 0.104 µM (active) | 
22 | Cc1c(NC(=S)Nc2ccccc2)c(=O)n(-c2ccccc2)n1C | inactive | 
23 | O=C(COc1ccccc1)Nc1cc2c3c(c1)CC(=O)N3CCC2 | inactive | 
24 | Cc1cccc(CN2CCC(CNC(=O)Nc3ccc(F)c(Cl)c3)CC2)c1 | inactive | 
25 | CC(=O)c1ccc(NC(=O)Cn2c(=O)oc3ccccc32)cc1 | inactive | 
26 | O=C(NCc1ccco1)/C(=C/c1cccc([N+](=O)[O-])c1)NC(=O)c1ccco1 | inactive | 

Row | Structure (SMILES) | Potency | activity change, negative = inhibition
27 | O=C(CN(Cc1ccccc1)C(=O)CCC(=O)Nc1ccccn1)NCCc1ccccc1 | 13.1 µM (active) | 
28 | Fc1ccccc1/C=C1\CCCC2=C1Nc1ncnn1C2c1ccccc1F (stereo not drawn) | 1.04 µM (active) | 
29 | COc1ccc(C(=O)NNc2cc(C)nc(NNC(=O)c3ccc(OC)cc3)n2)cc1 | inactive | 
30 | CCOC(=O)c1ccc(S(=O)(=O)N(CCO)Cc2cc3cc(OC)c(OC)cc3[nH]c2=O)cc1 | inactive | 
31 | CCCCN(C)C(=O)c1ccc2c(c1)N(CC)C(=O)c1ccccc1S2(=O)=O | 10.4 µM (active) | 
32 | COCCCNc1nc2ccccc2nc1NS(=O)(=O)c1ccc(F)cc1 | inactive | 
33 | CCc1cc(-c2nnc(SCC(=O)NC3CC3)n2C)cs1 | inactive | 
34 | Oc1ccccc1CNc1ncc(Br)cc1Br | 13.1 µM (active) | 
35 | COCc1c(C(=O)OCC(=O)Nc2ccc(OC(F)F)cc2)oc2ccccc12 | inactive | 
36 | CC(C)c1c(C(=O)N/N=C/c2ccccc2C(=O)O)nnn1-c1nonc1N | inactive | 
37 | Cc1nc2ccccc2c(=O)n1-c1ccc(F)c(NC(=O)c2cccs2)c1 | inactive | 
38 | Cc1cccc(NC(=O)NC2(C)CCS(=O)(=O)C2)c1 (stereo not drawn) | inactive | 
39 | O=C(c1cccnc1NCc1ccccc1)N1CCOCC1 | inactive | 
40 | COc1ccc2oc(C(=O)NCc3ccco3)c(C)c2c1 | inactive | 
41 | COc1ccc(NC(=O)CN(C)C(=O)CC2CCCCC2)cc1 | inactive | 
42 | Cc1nc2ccc(S(=O)(=O)NCC(=O)O)cc2s1 | 16.5 µM (active) | 
43 | COc1ccccc1CNC(=O)C1CCN(S(=O)(=O)c2ccc3c(c2)OCCO3)CC1 | inactive | 
44 | Cc1ccc(NC(=O)c2cc3ccccc3o2)cc1 | inactive | 
45 | CC(NC(=O)CN(C)S(=O)(=O)c1ccc(F)cc1)C1CC2CCC1C2 (stereo not drawn) | inactive | 
46 | CC(/C=N/NC(=O)c1cc(-c2ccc3ccccc3c2)n[nH]1)=C\c1ccco1 | inactive | 
47 | COc1ccc(NC(C(=O)Nc2cccc(C(C)=O)c2)c2ccccc2)cc1 (stereo not drawn) | inactive | 
48 | COc1ccc(CCNS(=O)(=O)c2ccc(C(=O)NCc3ccco3)cc2)cc1OC |  | 11.4% [at 5.75 µM] (inactive)
49 | Cc1ccc(CN2CCCC(C(=O)c3ccc4c(c3)OCO4)C2)cc1C (stereo not drawn) | inactive | 
50 | Cc1ccc(/C=C/C(=O)OCC(=O)Nc2cccnc2Cl)cc1 | inactive | 
51 | O=C(Nc1cccc(S(=O)(=O)NC2=NCCC2)c1)C1CCCCC1 | inactive | 
52 | CCOc1ccc(OCC(=O)Nc2c3c(nn2C(C)(C)C)CS(=O)(=O)C3)cc1 | inactive | 

Row | Structure (SMILES) | Potency | activity change, negative = inhibition
53 | COc1ccc(Nc2nc(Cl)nc(NCc3ccco3)n2)cc1 | inactive | 
54 | Cc1ccc(-n2c(O)c(C=Nc3ccc(S(=O)(=O)Nc4ncccn4)cc3)c3ccccc3c2=O)cc1C | inactive | 
55 | COc1ccc2c(c1)c1ncn(Cc3ccccn3)c(=O)c1n2C | inactive | 
56 | Cc1cc(NC(=O)C(C)SCC(=O)Nc2ccccc2N2CCCCC2)no1 (stereo not drawn) | 9.28 µM (active) | 
57 | COc1ccc(CCNC(=O)C(=O)NCC2OCCN2S(=O)(=O)c2ccc(F)cc2)cc1OC (stereo not drawn) | inactive | 
58 | Nc1nnnn1/N=C/c1cccs1 | 1.85 µM (active) | 
59 | Cc1ccc(S(=O)(=O)N2CCCC2C(=O)NCc2ccco2)cc1 (stereo not drawn) |  | -13.6% [at 5.75 µM] (inactive)
60 | COc1ccc(C2/C(=C(/O)c3ccc4c(c3)CC(C)O4)C(=O)C(=O)N2Cc2ccncc2)cc1 (stereo not drawn) | inactive | 
61 | CCn1c(=S)sc2c(=O)n(CC(=O)Nc3ccc(OC)cc3)c(C)nc21 | inactive | 
62 | COc1ccccc1N1CCN(C(=O)Cn2nnc(-c3cccs3)n2)CC1 | inactive | 
63 | COc1cccc(NC(=O)CN2CCN(CC(=O)Nc3ccccc3Cl)CC2)c1 | inactive | 
64 | COc1cccc(-c2nnc(NC(=O)c3ccc(S(=O)(=O)N(CC(C)C)CC(C)C)cc3)o2)c1 | 1.65 µM (active) | 
65 | COc1ccc(CCNC(=S)N2CCN(S(=O)(=O)c3ccc(F)cc3)CC2)cc1 | 2.94 µM (active) | 
66 | CN(Cc1ccc(F)cc1Cl)S(=O)(=O)c1cccs1 | inactive | 
67 | COc1ccc(-n2c(C)cc(C(=O)COC(=O)c3cc(OC)c(OC)cc3NC(=O)c3cccs3)c2C)cc1 | 2.62 µM (active) | 
68 | CC(NC(=O)Nc1cccc([N+](=O)[O-])c1)c1ccc2c(c1)OCO2 (stereo not drawn) | 2.08 µM (active) | 
69 | Cc1cc(NC(=O)CN2CCC(O)(c3cccc(F)c3)CC2)no1 | inactive | 
70 | CCOC(=O)CNC(=O)CSc1ncccc1-c1nc2ccccc2[nH]1 | inactive | 
71 | Cc1noc(C)c1C(=O)OCC(=O)/C=C1\N(C)c2ccccc2C1(C)C | inactive | 
72 | CC(=O)Nc1ccc(S(=O)(=O)N2CCC(C(=O)N[C@@H](Cc3ccccc3)C(=O)O)CC2)cc1 | inactive | 
73 | Cc1ccc(O)c(NC(=O)c2cc(-c3ccco3)on2)c1 | inactive | 
74 | COCCNC(=O)C(OC(=O)c1cccs1)c1ccc(F)cc1 (stereo not drawn) | 13.1 µM (active) | 
75 | C=CCC(NC(=O)Cc1ccccc1)C(=O)NCCC (stereo not drawn) | inactive | 
76 | Cc1ccc(C)c(S(=O)(=O)N2CCN(CC(=O)Nc3ccc([N+](=O)[O-])cc3)CC2)c1 | 10.4 µM (active) | 
77 | NCCCCCC(=O)N/N=C/c1ccc2nccnc2c1 | inactive | 
78 | Cn1c(=O)n(C)c2cc(C(=O)Nc3ccc(Br)cc3)ccc21 | inactive | 

Row | Structure (SMILES) | Potency | activity change, negative = inhibition
79 | CC(=O)NS(=O)(=O)c1ccc2c(c1)Cc1cc(S(=O)(=O)NC(C)=O)ccc1-2 | inactive | 
80 | COc1ccccc1/C=C/C(=O)NC1CC2CCC1C2 (stereo not drawn) | inactive | 
81 | COc1ccccc1Oc1ccc(N2CC(C(=O)OCC(=O)c3ccc(F)cc3)CC2=O)cc1 (stereo not drawn) | inactive | 
82 | CCN(C(=O)Cc1c(C(=O)O)n(CC)c2ccccc12)c1ccccc1C | inactive | 
83 | CN(C(=O)C1CCN(c2ncnc3c2nc2n3CCCCC2)CC1)C1CCCCC1 | inactive | 
84 | Cc1cccc(CCNC(=O)Cn2ncc3c([nH]c4ccc(C)cc43)c2=O)c1 | inactive | 
85 | O=C1OCC2=C1C(c1ccccc1)CC(=O)N2c1cccc(F)c1 (stereo not drawn) | inactive | 
86 | Cc1ccc(OCC(=O)Nc2ccc(S(=O)(=O)Nc3ccccn3)cc2)cc1 | inactive | 
87 | Cc1cc(C(=O)Nc2nnc(C3CC3)s2)c(C)s1 | inactive | 
88 | CN(CC(=O)Nc1ccc(Cl)cc1)C(=O)c1ccc(COc2ccccc2)cc1 | inactive | 
89 | Cc1cccc(-c2ncc(CN3CCC(CO)(CCCc4ccccc4)CC3)cn2)c1 | 9.28 µM (active) | 
90 | Cc1ccc(CSCC2Nc3ccc(C(=O)N4CCN(c5ccc(F)cc5)CC4)cc3NC2=O)cc1 (stereo not drawn) | inactive | 
91 | Cc1ccc(Oc2nc3ccccc3n3c(C)nnc23)cc1 | inactive | 
92 | COc1ccccc1N1CCN(CC(=O)Nc2ccnn2C2CCCC2)CC1 | inactive | 
93 | C=CCc1cc(C)ccc1OCCCn1ccnc1 | 11.7 µM (active) | 
94 | CCCOc1ccc(Cn2ccnc2)cc1[N+](=O)[O-] | inactive | 
95 | COc1ccc(S(=O)(=O)N2CCOC23CCN(S(=O)(=O)c2ccc([N+](=O)[O-])cc2)CC3)cc1 | 11.7 µM (active) | 
96 | Cc1ccc(CN2CC(C(=O)N3CCN(S(=O)(=O)c4ccccc4)CC3)CC2=O)cc1 (stereo not drawn) | inactive | 
97 | COC(=O)C(C)n1cnc2c(nnn2-c2cccc(Cl)c2)c1=O (stereo not drawn) | inactive | 
98 | O=C(Nc1cccc(Cl)c1)C1CCCN(c2cnccn2)C1 (stereo not drawn) | inactive | 
99 | Cc1cccc(C(=O)OCC(=O)Nc2ccc(F)cc2)c1 | inactive | 
100 | COc1ccc(C(O)(C2CCCCC2)C(CN2CCCC2)c2ccccc2)cc1 (stereo not drawn) | inactive | 
101 | CCOc1ccc(NC(=O)CC(Cc2ccc(Cl)cc2)C(=O)O)cc1 (stereo not drawn) | inactive | 
102 | O=C(NCCCN1CCCCCC1)C1CC(=O)N(C2CCCC2)C1 (stereo not drawn) | 3.7 µM (active) | 
103 | Cc1cccc(NC(=O)Nc2nnc(-c3ccccc3)o2)c1 | inactive | 
